# Screens as filed in PubChem.
# Only a sample is shown.
# aSyn 5UTR act – Activators via SNCA 5'UTR binding, MLPCN. alpha-synuclein 5'UTR reporter, activators screen. activity score, % (tested at 7.5 µM), hits read low. hit rate 7.1% among 300,000; in the data active = activity score below about -60%
# * hit, by the source's call.
SMILES,aSyn 5UTR act
COc1ccc(C(=O)NC(=S)NCC2CCCO2)cc1 (configuration not stated),-71.4*
CCOC(=O)c1sc(/N=C/c2c(O)ccc3ccccc23)cc1C,-72.6*
O=C(Nc1ccc(C(=O)N2CCOCC2)cc1)Nc1cccc(Cl)c1,-139.1*
O=C(COc1ccccc1)Nc1ccccc1Cl,-164.7*
Cc1ccc(CNC(=O)Nc2ccc(Cl)cc2)cc1,-98.7*
CCCCNc1nc2cccnc2s1,-78.3*
O=C(NCc1cccs1)Nc1ccc(Cl)cc1,-98.5*
Cc1nn(-c2ccccc2)c(C)c1CCC(=O)O,-106.8*
O=C(Nc1ccc2c(c1)OCCO2)c1cccc2nc3ccccc3nc12,59.8
COc1ccc2nc(NC(=O)CSc3nnc(-c4ccoc4C)n3C)sc2c1,-134.4*
Cc1ccc(Cl)c(N/C=C/C(=O)c2ccccc2)c1,-143.6*
Cc1cccc2c1cnn2C(=O)Nc1ccc(Br)cc1F,-156.3*
C=CCn1c(SCC(=O)Nc2ccc(-c3nc4ccc(C)cc4s3)cc2)nnc1-c1ccncc1,-98.9*
Cc1cc(=O)oc2cc(OCc3cc4c(cc3Cl)OCO4)ccc12,-65.6*
COc1ccc2c(c1)CCc1c(C(=O)N3CCCCCC3)noc1-2,-63.8*
CC(=O)Nc1ccc(-c2nc3cc(Cl)ccc3o2)cc1,-73.3*
CCN(CC)CCN1C(=O)/C(=C\c2ccc(Cl)c([N+](=O)[O-])c2)SC1=Nc1ccc(OC)cc1,73.8
CN(C)Cc1c(C(=O)Nc2ccccc2)[nH]c2ccccc12,-76.2*
Cc1ccc2cc(NC(=O)c3ccc(C(C)(C)C)cc3)ccc2n1,-63.2*
CCCCOc1ccc(-c2ncc(Cl)cn2)cc1,-88.9*
CN(C)S(=O)(=O)c1cccc(C(=O)Nc2ccc(Cl)cn2)c1,-116.2*
O=C(c1cc2cc(Br)ccc2o1)N1CCCC1,-63.5*
O=c1oc2cc(O)ccc2cc1-c1ccccc1,-146.6*
Cn1c(SCc2ccc(C(=O)Nc3nccs3)cc2)nnc1-c1ccccc1,-102.7*
Cn1c(N)c(C(=O)Nc2cccc(Cl)c2)c(=O)n(C)c1=O,-76.3*
SMILES,aSyn 5UTR act
COc1ccc(/C=C2\SC(N3CCCCC3)=NC2=O)cc1,-92.4*
Cc1ccc(/C=C2\Sc3ccccc3C2=O)s1,-103.8*
CS(=O)(=O)N1N=C(c2ccc(Br)cc2)CC1c1cccs1 (configuration not stated),-117.5*
CCC(=O)C1CCCN(C(=O)CCc2nnc(-c3ccc(C(C)=O)s3)o2)C1 (configuration not stated),-87.7*
CNS(=O)(=O)c1ccc(NC(=S)Nc2ccc3c(c2)OCO3)cc1,-128.6*
Cc1ccsc1/C=N/N1CCN(c2ccccc2)CC1,-148.0*
Cc1cc(C)n(-c2ccc(C(=O)OCc3ccccc3)cc2)n1,-68.0*
COc1ccc(/C=C/c2cc(-c3ccc(C)cc3)o[n+]2C)cc1,89.2
COc1cc(/C=N/N2CCOCC2)ccc1OCc1ccccc1,-107.4*
COc1ccc(/C(C)=N/Nc2ccc(C(=O)O)cc2)cc1OC,-137.3*
O=C(Oc1ccc(-c2nccc(-c3ccccn3)n2)cc1)c1cccc(C(F)(F)F)c1,-139.9*
c1ccc(-c2noc(C34CC5CC(CC(C5)C3)C4)n2)nc1,-209.1*
CCS(=O)(=O)N1Cc2ccccc2CC1C(=O)Nc1ccc(F)c(F)c1 (configuration not stated),-88.3*
Cc1ccc(CNc2ccc3c(c2)OCO3)c(C)c1,-98.1*
CC1=NN(C(N)=S)C(=O)C1N=Nc1cccc(Cl)c1 (configuration not stated),-86.0*
O=C(Nc1ccc2ccccc2c1)c1cc(F)c(F)cc1Cl,-140.4*
C/C(N)=C(/C#N)C(=O)CSc1nnc(Nc2cccc(C)c2C)s1,-116.7*
Cc1ccc(/C=C2\SC(=S)N(CC3CCCO3)C2=O)o1 (configuration not stated),-68.0*
Fc1ccccc1NC(=S)NCCc1ccccc1,-117.8*
Cc1csc2ncc(C(=O)Nc3cccc(C(F)(F)F)c3)c(=O)n12,-127.9*
COc1ccc(C(=O)Nc2cc(OC)c(Cl)cc2OC)cc1,-119.9*
Cc1cc(C)n(-c2nc(Nc3ccccc3C(F)(F)F)nc(-n3nc(C)cc3C)n2)n1,61.9
Nc1nc(Cl)nc2c1ncn2[C@H]1C[C@H](O)[C@@H](CO)O1,83.6
Cc1ccc(NC(=O)CSc2nccn2C)cc1F,-62.0*
CC(C)C[C@@H](CSc1ccc(Br)cc1)N1CCN(CC(C)C)CCC1=O,-147.8*
SMILES,aSyn 5UTR act
O=C(c1ccc2nc(Cc3ccccc3F)oc2c1)N1CCCC1,-150.4*
CCN(CC)S(=O)(=O)c1ccc(Cl)c(C(=O)Oc2cccc(-c3cnc4ccccc4n3)c2)c1,-90.2*
CCOc1ncccc1C(=O)Nc1ccc2nc(C)sc2c1,-74.6*
COc1ccc(-c2ccc(SCC(=O)c3cccs3)nn2)cc1,-94.5*
Cc1ccc(/C=N/c2sc3c(c2C(N)=O)CCCC3)o1,-114.2*
CC(=O)Nc1ccc(C(=O)Nc2cc(C)on2)cc1,-85.4*
Cc1cc(-c2nnc(-c3cccc(Cl)c3)o2)no1,-170.8*
O=C(O)/C(=C\C(=O)c1ccccc1)Nc1ccccc1,-90.5*
CC(=O)Nc1ccc(S(=O)(=O)Nc2nc3ccccc3nc2Nc2ccc3ccccc3c2)cc1,-132.6*
CC1CCCCN1S(=O)(=O)c1ccc(C(=O)Nc2sccc2C(N)=O)cc1 (configuration not stated),-105.8*
Cc1nc(-c2ccc(Cl)cc2)sc1C(=O)O,-101.2*
O=C(c1ccccc1)c1nn(-c2ccc(Cl)cc2)c(=O)cc1C(F)(F)F,-219.1*
COc1ccc(NC(=O)COc2ccc(/C=N/O)cc2OC)cc1,-66.8*
